Several values for one entry are separate records, joined by “and”; a condition that tells them apart may be missing. Identical values can stand only once. Records with an inconclusive call do not appear. Activity calls are given as the source filed them. How the source made its calls, unless noted: active means hit-call score of the fitted dose curve at least 0.9, where 1 is the maximum; inconclusive means response in the unintended direction; inactive means score below 0.9.

By AC50 is commonly meant the midpoint of the concentration-response curve, whichever way the signal moves.

In assay [1] the target is human Norepinephrine Transporter (NET), SLC6A2 (gene 6530) (UniProt P23975). Put plainly: NVS_TR_hNET: NovaScreen (NVS) Transporter Assay for human Norepinephrine Transporter (NET) (AID 2283377).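 On AC50: displacement of radioligand from human NET seen as loss of scintillation signal.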 A digest of the protocol: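 Cell-free radioligand binding using CHO-derived membrane protein expressing human NET, read by filter scintillation counting 1 h after dosing; loss of signal vs DMSO. Initial duplicate screen at 25 uM, actives retested in concentration series.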

The nature of assay [2]: CEETOX_H295R_OHPREG: CeeTox H295R High-throughput Steroidogenesis Assay for OH-Pregnenolone (OHPREG) (AID 2283434; active means hit-call score of the fitted dose curve at least 0.9, where 1 is the maximum; inactive means score below 0.9). Particulars: actives raise or lower the signal. The essentials:
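H295R cells pre-stimulated 48 h with 10 uM forskolin, then exposed 48 h to chemical in 0.1% DMSO. 17alpha-hydroxypregnenolone in medium quantified by MTBE extraction and HPLC-MS/MS; bidirectional fit versus DMSO, viability checked by MTT.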

Assay [3] in a line: CEETOX_H295R_OHPROG: CeeTox H295R High-throughput Steroidogenesis Assay for OH-Progesterone (OHPROG) (AID 2283435; active means hit-call score of the fitted dose curve at least 0.9, where 1 is the maximum; inactive means score below 0.9). Particulars: actives raise or lower the signal. The essentials:
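H295R human adrenal cells were prestimulated 48 h with 10 uM forskolin, then exposed 48 h to test chemical (0.1% DMSO final). 17alpha-hydroxyprogesterone in medium was measured by HPLC-MS/MS after MTBE extraction; bidirectional fitting vs DMSO.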

Assay [4] can be described thus: CEETOX_H295R_ANDR: CeeTox H295R High-throughput Steroidogenesis Assay for Androstenedione (ANDR) (AID 2283436; active means hit-call score of the fitted dose curve at least 0.9, where 1 is the maximum; inactive means score below 0.9). Particulars: actives raise or lower the signal. A digest of the protocol:
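H295R cells, following OECD 456 with minor changes, exposed to chemicals for 48 h. Androstenedione in the medium was quantified by HPLC-MS/MS after MTBE extraction. Fitting was bidirectional versus DMSO; chemicals were diluted until MTT viability was ≥70%.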

Assay [5] in a line: CEETOX_H295R_CORTIC: CeeTox H295R High-throughput Steroidogenesis Assay for Corticosterone (CORTIC) (AID 2283437; active means hit-call score of the fitted dose curve at least 0.9, where 1 is the maximum; inactive means score below 0.9;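 further: corticosterone secreted into medium quantified by mass spectrometry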). Particulars: actives raise or lower the signal. A digest of the protocol:
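H295R adrenal cells prestimulated 48 hours with 10 uM forskolin, then exposed 48 hours to chemical in 0.1% DMSO. Corticosterone in medium measured by HPLC-MS/MS after MTBE extraction; MTT viability in the same wells; bidirectional fit versus DMSO.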

Assay [6] in a line: CEETOX_H295R_CORTISOL: CeeTox H295R High-throughput Steroidogenesis Assay for Cortisol (AID 2283438; active means hit-call score of the fitted dose curve at least 0.9, where 1 is the maximum; inactive means score below 0.9;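 further: cortisol secreted into medium quantified by LC-MS/MS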). To be noted: actives raise or lower the signal. A digest of the protocol: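 H295R human adrenal cells were prestimulated 48 h with 10 uM forskolin, then exposed 48 h to test chemical (0.1% DMSO final). Medium cortisol was quantified by HPLC-MS/MS after MTBE extraction; bidirectional fitting relative to DMSO baseline.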

Assay [7] in a line: CEETOX_H295R_DOC: CeeTox H295R High-throughput Steroidogenesis Assay for DOC (AID 2283439; active means hit-call score of the fitted dose curve at least 0.9, where 1 is the maximum; inactive means score below 0.9). Particulars: actives raise or lower the signal. The essentials: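 H295R adrenal cells prestimulated 48 h with 10 uM forskolin, then exposed 48 h to test chemical (0.1% DMSO final). Medium 11-deoxycorticosterone extracted with MTBE, quantified by HPLC-MS/MS; bidirectional fit versus DMSO baseline; MTT viability in same wells.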

In assay [8] the target is Bile acid receptor (Homo sapiens) (UniProt Q96RI1). Put plainly: OT_FXR_FXRSRC1_0480: Odyssey Thera (OT) 8-hour HEK293T Protein-Complementation Assay for Farnesoid X receptor/SRC-1 Co-activator (AID 2283383). The essentials: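 HEK293T cells expressing FXR and SRC-1 fused to reporter fragments were dosed with compound for 8 h; fluorescence from the reconstituted reporter marked co-activator recruitment. Gain of signal was fitted against the DMSO baseline.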

The target is the same in assay [9]. Description: OT_FXR_FXRSRC1_1440: Odyssey Thera (OT) 24-hour HEK293T Protein-Complementation Assay for Farnesoid X receptor/SRC-1 Co-activator (AID 2283384). The essentials:
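HEK293T cells were dosed with compound and read 24 h later by fluorescence intensity from protein-fragment complementation reporting FXR/SRC-1 co-activator interaction. Gain of signal was fitted relative to DMSO negative control as baseline.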

Assay [10] concerns the target Retinoic acid receptor RXR-alpha (Homo sapiens) (UniProt P19793). Description: OT_NURR1_NURR1RXRa_1440: Odyssey Thera (OT) 24-hour HEK293T Protein Complementation Assay for Nurr1/retinoid X receptor (RXR) (AID 2283386). The essentials: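 HEK293T cells were dosed with compound and read 24 h later by fluorescence intensity in a protein-fragment complementation format, where Nurr1–RXRα interaction reconstitutes a split reporter. Activity was fitted as gain of signal relative to DMSO baseline.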

The target of assay [11] is Peroxisome proliferator-activated receptor gamma (Homo sapiens) (UniProt P37231). Description: OT_PPARg_PPARgSRC1_1440: Odyssey Thera (OT) 24-hour Protein-Complementation Assay for Peroxisome Proliferator-activated Receptor Gamma/ SRC-1 Co-activator (AID 2283388). A digest of the protocol: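 HEK293T cells transiently transfected with PPARg and SRC-1 fused via (Gly4Ser)2 linker to split Venus YFP fragments (IFP1/IFP2) were dosed 24 h; fixed, Draq5-stained, imaged at 488/635 nm; nuclear/cytoplasmic fluorescence ratio scored versus DMSO baseline, gain-of-signal.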

Assay [12] has as its target Norway rat Vesicular Monoamine Transporter (VMAT2), neurotransmitter transporter, Slc18a2 (gene 25549) (UniProt Q01827). Description: NVS_TR_rVMAT2: NovaScreen (NVS) Transporter Assay for Norway rat Vesicular Monoamine Transporter (VMAT2), neurotransmitter transporter (AID 2283376).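 Further: actives lower the bound radioligand signal below the DMSO level.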 The essentials:
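Radioligand displacement binding on rat forebrain tissue preparation, filter-based scintillation read-out 1 hour after dosing. Primary screen in duplicate at 25 uM, then concentration series for actives; loss of signal versus DMSO.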

Assay [13] concerns the target Estrogen receptor beta (Homo sapiens) (UniProt Q92731). Description: OT_ER_ERbERb_1440: Odyssey Thera (OT) 24-hour HEK293T Protein-Complementation Assay for Estrogen Receptor-beta/-beta Homodimer (AID 2283380).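 Further: scored as signal increase over DMSO baseline for both agonists and antagonists.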 A digest of the protocol: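 HEK293T cells stably expressing ER beta LBD (aa 310-547) homodimer fragment-complementation reporter, dosed 24 h. Cells formaldehyde-fixed, Draq5-stained; gain in nuclear (agonist) or nuclear plus cytoplasmic (antagonist) fluorescence versus DMSO read by laser scanning cytometry.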

Assay [14] deals with mouse Estrogen Receptor alpha (Era), Esr1 (gene 13982) (UniProt P19785). Description: NVS_NR_mERa: NovaScreen (NVS) Nuclear Receptor Binding Assay for mouse Estrogen Receptor alpha (Era) (AID 2283378).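 Further: hit means loss of bound radioligand signal relative to DMSO.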 The essentials:
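Cell-free radioligand binding with extracted mouse Era protein; competitive displacement of radiolabelled ligand, read by filter-based scintillation counting 18 hours after dosing. Loss of signal versus DMSO baseline taken as binding; single screening concentration 25 uM, actives followed in concentration series.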

The target of assay [15] is Estrogen receptor (Homo sapiens) (UniProt P03372). Description: OT_ERa_GFPERaERE_0480: Odyssey Thera (OT) 8-hour HeLa Transcription Induction Assay for Estrogen Receptor (AID 2283381; active means hit-call score of the fitted dose curve at least 0.9, where 1 is the maximum; inactive means score below 0.9). The essentials:
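HeLa cells dosed with compound and imaged by fluorescence microscopy at 8 h; GFP induction from an ERE reporter quantified by high-content image analysis and fitted as gain of signal against DMSO baseline.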

The target is the same in assay [16]. Description: OT_ERa_GFPERaERE_0120: Odyssey Thera (OT) 2-hour HeLa Transcription Induction Assay for Estrogen Receptor (AID 2283382). A digest of the protocol:
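HeLa cells were dosed with test chemical and read 2 hours later for GFP-ERα/ERE-linked fluorescent protein induction by fluorescence microscopy. Gain-of-signal was fitted relative to DMSO baseline, quantified by high content image analysis.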

Assay [17] deals with Agonist Androgen Response Element (ARE), AR (gene 367) (UniProt P10275). Put plainly: OT_AR_ARELUC_AG_1440: Odyssey Thera (OT) 24-hour CHO-K1 Luciferase Assay for Agonist Androgen Response Element (ARE) (AID 2283379). A digest of the protocol:
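CHO-K1 cells carrying an ARE-driven luciferase reporter were exposed to compounds for 24 h. Luminescence was then read after adding a D-luciferin/ATP mix, and activity was scored as a gain in signal over DMSO vehicle.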

The nature of assay [18]: CEETOX_H295R_ESTRADIOL: CeeTox H295R High-throughput Steroidogenesis Assay for Estradiol (AID 2283440; active means hit-call score of the fitted dose curve at least 0.9, where 1 is the maximum; inactive means score below 0.9;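 further: estradiol secreted into medium quantified by LC-MS/MS after dansyl derivatisation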). To be noted: actives raise or lower the signal. A digest of the protocol:
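H295R adrenocortical cells were prestimulated with 10 uM forskolin for 48 h, then exposed to test chemical in 0.1% DMSO for 48 h. Medium estradiol was extracted with MTBE, dansyl-derivatized and quantified by HPLC-MS/MS; bidirectional fit versus DMSO.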

The nature of assay [19]: CEETOX_H295R_ESTRONE: CeeTox H295R High-throughput Steroidogenesis Assay for Estrone (AID 2283441; active means hit-call score of the fitted dose curve at least 0.9, where 1 is the maximum; inactive means score below 0.9;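 further: estrone secreted into medium measured by LC-MS/MS after dansyl derivatization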). To be noted: actives raise or lower the signal. A digest of the protocol:
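H295R cells; 48 h forskolin (10 uM) prestimulation; 48 h compound exposure, 0.1% DMSO final. Medium estrone: MTBE extraction, dansyl derivatization, HPLC-MS/MS. Bidirectional fit vs DMSO.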

Chain of Retinoic acid receptor RXR-alpha (Homo sapiens) (P19793 whole entry, looked up, the tested form may be a part): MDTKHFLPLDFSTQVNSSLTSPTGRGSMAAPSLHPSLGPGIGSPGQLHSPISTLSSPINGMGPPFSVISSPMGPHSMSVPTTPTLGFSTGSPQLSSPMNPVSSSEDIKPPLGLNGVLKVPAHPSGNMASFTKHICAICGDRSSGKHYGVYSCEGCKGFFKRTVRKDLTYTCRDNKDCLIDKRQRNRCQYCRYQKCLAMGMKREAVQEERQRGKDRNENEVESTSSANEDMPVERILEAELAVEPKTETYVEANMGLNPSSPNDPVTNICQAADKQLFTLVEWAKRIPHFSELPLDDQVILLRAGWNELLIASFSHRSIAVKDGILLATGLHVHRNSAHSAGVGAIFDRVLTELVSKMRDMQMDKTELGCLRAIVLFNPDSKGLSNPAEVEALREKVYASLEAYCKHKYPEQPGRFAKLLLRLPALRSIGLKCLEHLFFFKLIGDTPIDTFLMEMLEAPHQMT
Chain of human Norepinephrine Transporter (NET), SLC6A2 (gene 6530) (P23975 whole entry, looked up): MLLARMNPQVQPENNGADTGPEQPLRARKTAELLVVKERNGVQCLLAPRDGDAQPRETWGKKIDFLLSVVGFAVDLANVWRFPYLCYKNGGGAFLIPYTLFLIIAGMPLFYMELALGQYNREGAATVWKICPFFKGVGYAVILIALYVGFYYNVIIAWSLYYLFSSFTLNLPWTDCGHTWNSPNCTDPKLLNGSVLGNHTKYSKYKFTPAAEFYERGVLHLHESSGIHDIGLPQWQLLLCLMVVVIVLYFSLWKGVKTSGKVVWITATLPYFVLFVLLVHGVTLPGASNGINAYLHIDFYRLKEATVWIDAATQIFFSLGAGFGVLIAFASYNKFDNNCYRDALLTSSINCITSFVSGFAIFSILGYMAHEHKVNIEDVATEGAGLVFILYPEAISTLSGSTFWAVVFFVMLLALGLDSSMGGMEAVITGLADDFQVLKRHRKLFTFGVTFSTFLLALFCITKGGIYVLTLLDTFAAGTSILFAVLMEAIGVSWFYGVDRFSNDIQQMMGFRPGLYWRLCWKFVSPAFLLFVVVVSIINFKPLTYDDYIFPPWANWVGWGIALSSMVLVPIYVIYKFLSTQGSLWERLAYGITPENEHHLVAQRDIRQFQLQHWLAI
Chain of Peroxisome proliferator-activated receptor gamma (Homo sapiens) (P37231 whole entry, looked up, the tested form may be a part): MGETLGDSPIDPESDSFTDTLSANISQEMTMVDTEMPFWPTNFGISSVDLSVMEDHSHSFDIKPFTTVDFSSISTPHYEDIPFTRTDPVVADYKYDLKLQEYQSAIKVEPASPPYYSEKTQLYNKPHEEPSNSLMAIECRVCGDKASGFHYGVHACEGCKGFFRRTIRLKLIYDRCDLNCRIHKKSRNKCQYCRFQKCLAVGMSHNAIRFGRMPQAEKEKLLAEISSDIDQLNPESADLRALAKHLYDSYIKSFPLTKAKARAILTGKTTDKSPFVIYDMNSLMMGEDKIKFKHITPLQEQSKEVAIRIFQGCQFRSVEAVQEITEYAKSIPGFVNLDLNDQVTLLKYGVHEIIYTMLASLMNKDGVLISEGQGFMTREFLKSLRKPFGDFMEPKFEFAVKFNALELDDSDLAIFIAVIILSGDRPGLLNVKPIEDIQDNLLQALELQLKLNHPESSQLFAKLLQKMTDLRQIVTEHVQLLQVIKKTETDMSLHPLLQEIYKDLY
Chain of Norway rat Vesicular Monoamine Transporter (VMAT2), neurotransmitter transporter, Slc18a2 (gene 25549) (Q01827 whole entry, looked up): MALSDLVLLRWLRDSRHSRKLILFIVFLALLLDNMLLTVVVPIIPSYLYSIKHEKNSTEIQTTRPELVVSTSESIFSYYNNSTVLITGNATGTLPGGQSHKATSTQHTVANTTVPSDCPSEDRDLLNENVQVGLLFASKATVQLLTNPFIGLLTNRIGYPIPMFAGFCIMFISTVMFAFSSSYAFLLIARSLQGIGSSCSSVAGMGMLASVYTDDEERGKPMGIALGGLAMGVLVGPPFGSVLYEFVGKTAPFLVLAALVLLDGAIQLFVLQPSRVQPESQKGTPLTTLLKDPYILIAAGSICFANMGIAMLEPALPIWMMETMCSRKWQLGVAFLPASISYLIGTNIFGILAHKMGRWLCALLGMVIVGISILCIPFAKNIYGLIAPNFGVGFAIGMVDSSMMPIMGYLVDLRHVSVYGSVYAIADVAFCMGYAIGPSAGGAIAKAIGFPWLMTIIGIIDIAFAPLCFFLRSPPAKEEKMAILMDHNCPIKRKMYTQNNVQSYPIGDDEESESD
Chain of Bile acid receptor (Homo sapiens) (Q96RI1 whole entry, looked up, the tested form may be a part): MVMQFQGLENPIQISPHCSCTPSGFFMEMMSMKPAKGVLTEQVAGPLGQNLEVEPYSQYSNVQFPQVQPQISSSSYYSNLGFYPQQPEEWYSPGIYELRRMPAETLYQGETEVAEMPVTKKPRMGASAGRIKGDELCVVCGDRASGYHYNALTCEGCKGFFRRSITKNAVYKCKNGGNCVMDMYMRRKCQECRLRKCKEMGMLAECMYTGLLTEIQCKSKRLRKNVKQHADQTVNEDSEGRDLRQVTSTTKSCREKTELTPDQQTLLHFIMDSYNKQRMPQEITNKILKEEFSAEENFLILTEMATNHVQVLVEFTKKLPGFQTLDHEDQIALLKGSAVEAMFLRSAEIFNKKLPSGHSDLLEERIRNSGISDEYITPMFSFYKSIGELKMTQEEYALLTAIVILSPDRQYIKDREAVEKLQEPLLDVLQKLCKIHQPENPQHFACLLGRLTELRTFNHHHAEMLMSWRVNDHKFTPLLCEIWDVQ
Chain of Estrogen receptor beta (Homo sapiens) (Q92731 whole entry, looked up, the tested form may be a part): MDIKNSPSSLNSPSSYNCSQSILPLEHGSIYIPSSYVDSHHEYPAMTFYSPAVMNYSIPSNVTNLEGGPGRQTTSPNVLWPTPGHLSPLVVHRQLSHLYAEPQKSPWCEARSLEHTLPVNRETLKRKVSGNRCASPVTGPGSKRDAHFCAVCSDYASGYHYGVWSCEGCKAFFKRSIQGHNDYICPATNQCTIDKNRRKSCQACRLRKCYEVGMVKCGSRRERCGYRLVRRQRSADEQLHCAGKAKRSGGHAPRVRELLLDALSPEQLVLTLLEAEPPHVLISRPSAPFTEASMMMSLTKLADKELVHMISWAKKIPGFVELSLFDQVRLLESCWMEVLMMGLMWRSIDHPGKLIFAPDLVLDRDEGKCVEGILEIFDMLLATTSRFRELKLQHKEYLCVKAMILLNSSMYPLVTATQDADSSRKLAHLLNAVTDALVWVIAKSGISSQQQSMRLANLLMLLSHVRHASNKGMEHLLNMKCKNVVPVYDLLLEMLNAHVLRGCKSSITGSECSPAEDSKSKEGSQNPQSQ
Chain of mouse Estrogen Receptor alpha (Era), Esr1 (gene 13982) (P19785 whole entry, looked up): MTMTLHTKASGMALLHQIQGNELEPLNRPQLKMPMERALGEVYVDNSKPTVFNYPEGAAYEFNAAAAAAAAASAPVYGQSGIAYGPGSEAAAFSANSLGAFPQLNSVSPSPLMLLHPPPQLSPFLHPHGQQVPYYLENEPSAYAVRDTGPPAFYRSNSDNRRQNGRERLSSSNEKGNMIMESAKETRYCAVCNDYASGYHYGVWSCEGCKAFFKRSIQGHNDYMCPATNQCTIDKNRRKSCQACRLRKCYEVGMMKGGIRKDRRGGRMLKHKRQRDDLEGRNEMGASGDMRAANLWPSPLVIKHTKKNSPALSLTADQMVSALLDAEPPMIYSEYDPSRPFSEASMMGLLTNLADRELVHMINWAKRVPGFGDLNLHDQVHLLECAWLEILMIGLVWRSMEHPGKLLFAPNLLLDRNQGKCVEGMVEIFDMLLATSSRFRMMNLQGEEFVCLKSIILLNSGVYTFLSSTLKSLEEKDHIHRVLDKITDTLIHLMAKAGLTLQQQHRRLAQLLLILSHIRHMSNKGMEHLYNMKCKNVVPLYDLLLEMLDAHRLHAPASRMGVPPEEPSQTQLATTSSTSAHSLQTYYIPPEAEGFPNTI
Chain of Estrogen receptor (Homo sapiens) (P03372 whole entry, looked up): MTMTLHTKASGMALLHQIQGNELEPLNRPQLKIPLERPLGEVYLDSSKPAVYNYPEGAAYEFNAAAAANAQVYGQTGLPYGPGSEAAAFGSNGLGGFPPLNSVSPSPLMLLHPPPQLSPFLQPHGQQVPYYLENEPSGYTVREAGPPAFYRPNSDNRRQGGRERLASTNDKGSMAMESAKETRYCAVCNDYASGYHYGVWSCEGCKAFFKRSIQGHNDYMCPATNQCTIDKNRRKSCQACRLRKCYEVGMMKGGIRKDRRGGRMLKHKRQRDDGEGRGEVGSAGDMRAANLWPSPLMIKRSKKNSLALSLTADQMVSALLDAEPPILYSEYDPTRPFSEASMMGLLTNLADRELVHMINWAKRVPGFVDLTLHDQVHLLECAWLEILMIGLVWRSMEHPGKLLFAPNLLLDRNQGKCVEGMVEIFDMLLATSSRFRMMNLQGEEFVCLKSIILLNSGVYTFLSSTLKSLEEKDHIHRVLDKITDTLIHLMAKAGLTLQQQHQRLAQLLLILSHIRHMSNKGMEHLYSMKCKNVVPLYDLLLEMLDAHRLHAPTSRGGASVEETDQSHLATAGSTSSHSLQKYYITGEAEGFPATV

Turning to `Cc1cc(C(C)(C)c2ccc(O)c(C)c2)ccc1O`, the AC50 was 8.57 µM (active) in assay [1], 5 µM (active) in assay [4], 5 µM (active) in assay [6] and 2.91 µM (active) in assay [7]. In addition, the result in [2], in [3] and in [5] was inactive.

On to `O=C(O)C1(c2ccc3c(c2)OC[C@H](Cc2ccc(-c4ccccc4)cc2)[C@H]3O)CCCC1`, for which the AC50 was 5.29 µM (active) in [1]; 77 µM (active) in assay [8]; 90 µM (active) in [9]; 79.5 µM (active) and 87.5 µM (active) in [10]. For the same molecule, the call in [11] was inactive.

With `CCCCCCCCCCCCOS(=O)(=O)O`, the molecule was called inactive in [12] and in assay [10].

For `CC1(C)[C@H](C(=O)O[C@H](C#N)c2cccc(Oc3ccccc3)c2)[C@@H]1/C=C(\Cl)C(F)(F)F`, the result in [1], in [13], in [8], in assay [9] and in assay [11] was inactive.

Regarding `O=c1[nH]c2ccccc2n1C1CCN(CCCC(c2ccc(F)cc2)c2ccc(F)cc2)CC1`, the result in [14] was inactive.

With `N#Cc1cccnc1`, the result in assay [12], in [13], in [15], in assay [16], in assay [9] and in assay [10] was inactive. The molecule was called inactive in [11].

`O=C(O)COc1cc(Cl)c(Cl)cc1Cl`: the outcome in assay [12], in assay [17], in assay [13], in assay [8], in [10] and in [11] was inactive.

With `O=C(Cl)OCCOCCOC(=O)Cl`, the AC50 in assay [14] is 6.49 µM (active).

In the case of `O=[N+]([O-])c1ccc(Nc2ccccc2)cc1`, the AC50 is 20.4 µM (active) in [1] and 1.42 µM (active) in assay [3]. In addition, the call in assay [14], in assay [2], in assay [5], in assay [6], in [7] and in [18] was inactive. Moreover, the result in assay [19] was inactive.

For the molecule `CCOP(=O)(OCC)OC(=CCl)c1ccc(Cl)cc1Cl`, the AC50 is 10.9 µM (active) in assay [12]; 5.16 µM (active) in assay [3]; 5.28 µM (active) in assay [5]; 5.66 µM (active) in assay [6]; 5.48 µM (active) in assay [7]. In addition, the molecule was classed as inactive in [2].

With `[Cl][Sn]([c]1ccccc1)([c]1ccccc1)[c]1ccccc1`, the call in [12] was inactive. Besides, in [1], the AC50 is 1.19 µM (active).

Take `CC1CC(=O)O1` (stereo not drawn): the outcome in assay [12] was inactive.

As for `Oc1ccc(Cc2ccc(O)cc2)cc1`, the AC50 in [1] is 25 µM (active).

Source of the values: PubChem BioAssay (EPA / NIEHS).
